These results are taken from PubChem BioAssay.

Results filed as inconclusive are left out. Activity calls are given as the source filed them.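 The calls were made as follows, unless noted: active = RAM network inhibition above 8.4% in each of two replicates, 3 SD over the compound average; inconclusive = above 8.4% inhibition in only one replicate; inactive = 8.4% inhibition or less in each replicate.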

A short description of assay [1]: Her2 expression decrease, cell viability multiplex – SKBR3 breast tumor cells, AlphaScreen, ATP viability, primary screen (AID 461;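 active = Her2 level under about 52% in both replicate screens, with viability over 70% of control, limit read from the data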;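 as to Her2 level: lower value means less Her2 protein in the cells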;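 as to viability: percent of carrier control wells set as 100% viability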). The conditions noted are these: SKBR3 Her2 protein level, 18-24 h, measured here: SKBR3 viability, ATP luminescence, at 10 µM. (In general: In Alpha technology, singlet oxygen from a donor bead excites a nearby acceptor bead.)
The target in assay [2] is Receptor tyrosine-protein kinase erbB-2 (Homo sapiens) (UniProt P04626). The assay is described as above. The note with it: 18-24 h, at 10 µM, stronger effect = lower value.
Sequence of Receptor tyrosine-protein kinase erbB-2 (Homo sapiens) (P04626 whole entry, looked up): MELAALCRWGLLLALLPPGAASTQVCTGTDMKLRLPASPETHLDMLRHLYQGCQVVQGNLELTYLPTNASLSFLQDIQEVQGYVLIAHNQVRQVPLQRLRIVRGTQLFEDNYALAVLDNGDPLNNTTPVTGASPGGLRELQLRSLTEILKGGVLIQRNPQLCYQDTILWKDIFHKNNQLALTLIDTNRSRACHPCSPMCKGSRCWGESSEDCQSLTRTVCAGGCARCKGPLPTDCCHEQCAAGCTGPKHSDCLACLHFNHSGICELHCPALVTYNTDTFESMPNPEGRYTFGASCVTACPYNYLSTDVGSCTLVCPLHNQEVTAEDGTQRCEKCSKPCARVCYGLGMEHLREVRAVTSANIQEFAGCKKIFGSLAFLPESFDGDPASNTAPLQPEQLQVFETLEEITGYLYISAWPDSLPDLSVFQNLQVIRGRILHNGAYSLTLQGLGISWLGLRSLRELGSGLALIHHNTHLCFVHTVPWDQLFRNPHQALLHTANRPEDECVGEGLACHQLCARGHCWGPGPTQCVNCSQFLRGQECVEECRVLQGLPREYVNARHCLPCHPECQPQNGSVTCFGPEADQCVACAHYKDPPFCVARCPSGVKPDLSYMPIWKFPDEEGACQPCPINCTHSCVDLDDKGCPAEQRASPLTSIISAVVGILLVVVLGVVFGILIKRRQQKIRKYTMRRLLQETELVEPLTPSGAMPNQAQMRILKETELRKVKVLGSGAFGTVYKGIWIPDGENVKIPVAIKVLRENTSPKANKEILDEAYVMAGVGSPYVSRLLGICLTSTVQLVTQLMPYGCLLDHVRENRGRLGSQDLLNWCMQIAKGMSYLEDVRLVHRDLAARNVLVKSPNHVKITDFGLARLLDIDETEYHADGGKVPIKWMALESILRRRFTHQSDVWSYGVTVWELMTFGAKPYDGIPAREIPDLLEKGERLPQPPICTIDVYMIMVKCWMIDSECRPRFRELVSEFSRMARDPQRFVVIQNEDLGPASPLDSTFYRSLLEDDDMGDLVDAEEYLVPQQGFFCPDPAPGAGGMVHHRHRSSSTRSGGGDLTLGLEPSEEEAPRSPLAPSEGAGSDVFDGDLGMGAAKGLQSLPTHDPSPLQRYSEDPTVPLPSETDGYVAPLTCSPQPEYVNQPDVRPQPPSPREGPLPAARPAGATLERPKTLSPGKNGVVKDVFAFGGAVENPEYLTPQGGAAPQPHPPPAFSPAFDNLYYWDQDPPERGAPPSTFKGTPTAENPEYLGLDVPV
Assay [3] is described as follows: reduced viability of SK-BR-3 breast cancer cells – cell-based, 24 h, human, pilot screen (AID 572;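 active = viability at or below 10% of carrier control in both of two separate runs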;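 also: compound exposure lasted between 18 and 24 h rather than exactly 24 h; 100% = carrier-treated control wells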). The conditions noted are these: SK-BR-3 viability, CellTiter-Glo luminescence, at 10 µM, stronger effect = lower value. A general note: In ATP-based viability assays light output follows the ATP content of the culture.
A short description of assay [4]: HUVEC growth inhibition – cell-based, human, primary screen (AID 575;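 active = viability at or below 30% in both replicate assays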;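 also: 100% = median of untreated cell wells with 0.1% DMSO on each plate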). The conditions noted are these: HUVEC proliferation, CellTiter-Glo luminescence, 72 h; at 10 µM; stronger effect = lower value.
Assay [5] can be described thus: H69AR cell proliferation blockers – human, duplicate replicates, primary screen (AID 580;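 active = viability at or under a set limit in both replicates, limit being median viability minus 3 SD, cut at about 48% in these data, passing the limit was not always enough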;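 also: 100% = mean luminescence of untreated wells and 0% = no signal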). The conditions noted are these: H69AR lung tumor cells viability, ATP luminescence, 72 h; at 10 µM; stronger effect = lower value.
Assay [6] in a line: MRP1 drug-resistance reversers in H69AR cells – cell-based, doxorubicin co-treatment, pilot screen (AID 601;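 active = viability loss from added drug above about 55%, and viability with drug at most 40%, in both replicates, limit read from the data, passing the limit was not always enough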). The conditions noted are these: CellTiter-Glo, 72 h, at 10 µM; for differential viability (reversal): stronger effect = higher value.
Assay [7] can be described thus: yeast transport mutant growth inhibition pilot in 384-well plates, post-Golgi transport modulator project (AID 636; in the data active = inhibition above about 31%). The note with it: absorbance 615 nm, about 18 h, stronger effect = higher value.
Assay [8] is described as follows: growth suppression of yeast trafficking mutant, preliminary HTS, modulators of trafficking downstream of Golgi apparatus project, 1536-format plate, OD 615 nm (AID 637; in the data active = inhibition above about 30%). The note with it: yeast transport mutant growth, absorbance 615 nm, 18 h; stronger effect = higher value.
Assay [9] can be described thus: S. cerevisiae growth inhibition in permissive medium (OD615), pilot counter-assay for S. cerevisiae lifespan shortening project, permissive growth control (AID 705;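 active = growth inhibition above 25% in both replicates, a cutoff set 3 SD above the mean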). The note with it: OD615, 24 h, at 10 µM, stronger effect = higher value.
Assay [10] is described as follows: S. cerevisiae growth inhibition in restrictive medium, OD615, pilot screen, restrictive growth control, yeast lifespan reduction project (AID 706;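 active = growth inhibition above a set limit, 3 SD over mean compound inhibition, in both replicates, cut at about 43% in these data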;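 also: modified DeaD lifespan yeast strain shifted to restrictive glucose medium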). The conditions noted are these: OD615, 48 h, at 10 µM, stronger effect = higher value.
Assay [11] can be described thus: doxorubicin toxicity protection in MRP-1 cells – H69AR cells, CellTiter-Glo, duplicate, MRP-1 activator project, pilot screen (AID 807;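 active = viability increase at or above a cutoff of the median across tested compounds plus 3 SD, cut at about 8.5% in these data, passing the limit was not always enough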;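 also: compound pretreatment 18-22 h then 72 h combined with doxorubicin; 0% = doxorubicin alone and 100% = vehicle without doxorubicin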). The note with it: H69AR viability with doxorubicin, CellTiter-Glo luminescence; at 10 µM; stronger effect = higher value.
Assay [12] can be described thus: viability of HCT116 without oncogenic beta-catenin – human colon tumor cells, pilot screen (AID 823;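 active = cell viability at or below a set limit in both duplicate runs, the limit being the all-compound median minus 4 SD, cut at about 23% in these data, passing the limit was not always enough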;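 also: 0% = wells killed by 20 µM Hyamine and 100% = untreated DMSO cell wells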). The conditions noted are these: HCT116 beta-catenin knockout viability, CellTiter-Glo, 60 h; at 10 µM; stronger effect = lower value.
The nature of assay [13]: viability of PTEN-null HCT116 cells – cell-based, HCT116 clonal line, CellTiter-Glo, pilot screen (AID 824;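 active = viability at or below 27.92% in each of two runs, the all-compound median minus 4 SD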;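 also: 0% = 20 µM Hyamine control and 100% = vehicle cell control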). The conditions noted are these: HCT116 PTEN-deleted viability, 60 h, at 10 µM, stronger effect = lower value.
Assay [14] can be described thus: RAM pathway blockade in budding yeast – dse1pr::URA3 reporter, 5-FOA selection, pilot screen (AID 869;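 active = inhibition over a set limit, the all-compound mean plus 3 SD, in both replicate runs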;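 also: 0% = DMSO wells with no growth and 100% = 10 µM 1-NA-PP1 with full growth; RAM network block rescues cells from 5-FOA so hits raise OD615 growth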). The conditions noted are these: S. cerevisiae dse1pr::URA3 5-FOA growth, OD615, 2 d; at 10 µM; stronger effect = higher value; strain carries analog-sensitive mutant Cbk1 kinase.
A short description of assay [15]: RAM signaling pathway blockade in yeast – S. cerevisiae, Pdr1DBD-CYC8 efflux-inhibited sensitized strain, primary screen (AID 1298).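 Also: 0% = DMSO untreated cells without growth and 100% = 10 µM 1-NA-PP1 full growth; higher means more yeast growth rescued from 5-FOA killing.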 The note with it: S. cerevisiae cbk1-as DSE1-URA3 strain, 5-FOA growth OD615, 2 d; at 50 µM; stronger effect = higher value.
The mark [16] stands for this setting: H69AR cells + 2 uM doxorubicin, measured here: viability with 2 uM doxorubicin, stronger effect = lower value.
Where [17] appears, read: H69AR cells, compound alone cytotoxicity.

A word on the viability: it is a read-out of living cells in per cent, often relative to untreated cells. The inhibition is the relative decrease from the control value, in per cent. `CC(=O)N1CCc2c(sc(NC(=O)c3ccc(S(=O)(=O)N(C)C)cc3)c2C#N)C1`: the viability in [1] was 83.5%; in [3], 83.5% (inactive); in assay [4], 73.3% (inactive); in [5], 87.5% (inactive); in assay [6] (setting [16]), 81.5%; in assay [6] (setting [17]) it was 87.5%. Besides, the figures for the viability in [12] and in assay [13] were 104% (inactive) and 94.3% (inactive), respectively. Moreover, the Her2 level in [2] was 105% (inactive). Also, the differential viability (reversal) in assay [6] (H69AR cells + 2 uM doxorubicin) is 5.97% (inactive). Besides, the inhibition in [7] is -2.27% (inactive); in [8], -5.41% (inactive); in assay [14] it was 0.115% (inactive). Moreover, the growth inhibition in assay [9] is -4.59% (inactive); in [10], 4.39% (inactive). For the same molecule, the viability increase in [11] is -3.73% (inactive). The RAM network inhibition in assay [15] is 1.67% (inactive).
`O=C(CSc1nc2c(c(=O)n1-c1ccc(F)cc1)SCC2)NCC1CCCO1` (stereo not given): the viability in assay [1] is 93.5%; in assay [3], 93.5% (inactive); in [4], 92.6% (inactive); in assay [5] it was 105% (inactive); in assay [6] (setting [16]), 92.6%; in assay [6] (setting [17]), 105%. Besides, the viability is 98.2% (inactive) in [12] and 90.9% (inactive) in assay [13]. Moreover, the Her2 level in assay [2] is 101% (inactive). For the same molecule, the differential viability (reversal) in assay [6] (H69AR cells + 2 uM doxorubicin) is 12% (inactive). Further, the figures for the inhibition in assay [7], in assay [8] and in assay [14] were -2.4% (inactive), -1.61% (inactive) and 1.46% (inactive), respectively. Moreover, the growth inhibition is -8.12% (inactive) in assay [9] and -16.6% (inactive) in assay [10]. Moreover, the viability increase in [11] is -3.46% (inactive). Further, the RAM network inhibition in assay [15] was 5.77% (inactive).
As to `COCCNC(=O)c1ccc(CS(=O)(=O)c2c(Cl)cccc2Cl)o1`, the viability in [1] is 84.5%; in [3], 84.5% (inactive); in assay [4] it was 84% (inactive); in assay [5], 98.9% (inactive); in [6] (setting [16]), 94.8%; in [6] (setting [17]) it was 98.9%. The viability in [12] is 103% (inactive); in [13], 93% (inactive). For the same molecule, in [2], the Her2 level is 116% (inactive). For the same molecule, in assay [6] (H69AR cells + 2 uM doxorubicin), the differential viability (reversal) is 4.06% (inactive). Also, the figures for the inhibition in assay [7], in [8] and in assay [14] were -3.47% (inactive), -4.83% (inactive) and 1.32% (inactive), respectively. The figures for the growth inhibition in assay [9] and in [10] were -17.4% (inactive) and -11.8% (inactive), respectively. Further, the viability increase in [11] was -1.73% (inactive). The RAM network inhibition in assay [15] is 1.21% (inactive).
With `CC(c1ccccc1)n1cnc2ccccc21` (stereo not given), the viability in assay [1] was 82%; in assay [3], 82% (inactive); in [4], 93.4% (inactive); in assay [5], 93.5% (inactive); in assay [6] (setting [16]) it was 93.3%; in assay [6] (setting [17]), 93.5%. Also, the viability was 103% (inactive) in assay [12] and 95.2% (inactive) in [13]. The Her2 level in [2] is 104% (inactive). For the same molecule, the differential viability (reversal) in assay [6] (H69AR cells + 2 uM doxorubicin) is 0.135% (inactive). Besides, the inhibition in [7] was -1.15% (inactive); in assay [8], 0.33% (inactive); in [14], -0.115% (inactive). Also, the growth inhibition is -3.42% (inactive) in [9] and 0.48% (inactive) in assay [10]. In assay [11], the viability increase was -1.05% (inactive). In assay [15], the RAM network inhibition was 0.83% (inactive).
Consider `C=C(C)Cn1c(-c2ccccc2)nc2ccccc21`, for which the viability in [1] was 80%; in assay [3], 80% (inactive); in [4] it was 117% (inactive); in assay [5], 96.1% (inactive); in assay [6] (setting [16]), 95.3%; in assay [6] (setting [17]) it was 96.1%. Further, the viability is 80.2% (inactive) in [12] and 87.8% (inactive) in assay [13]. Moreover, the Her2 level in [2] was 102% (inactive). The differential viability (reversal) in assay [6] (H69AR cells + 2 uM doxorubicin) is 0.815% (inactive). The inhibition in assay [7] was -2.8% (inactive); in [8], -1.45% (inactive); in [14], 1% (inactive). Further, the growth inhibition in assay [9] was -10.1% (inactive); in assay [10] it was -9.65% (inactive). Moreover, the viability increase in assay [11] was -1.92% (inactive). Also, the RAM network inhibition in [15] is 5.93% (inactive).
